# Assay results from PubChem BioAssay (EPA / NIEHS).
# Inconclusive results are not listed. Calls of active or inactive are those of the source. Rule for the calls: active = hit-call score of the fitted dose curve at least 0.9, where 1 is the maximum; inconclusive = response in the unintended direction; inactive = score below 0.9.
# Columns and labels:
# [1] = ACEA_AR_agonist_AUC_viability: ACEA Biosciences xCELLigence Real-Time Cell Analysis on Androgen Receptor Agonism for Viability (AID 2283775);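 for AC50: viability read 80 hours after compound addition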
# How it was run: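 22Rv1 cells; impedance growth kinetics; 8-pt 1:4 dilutions from 100 uM top final, ≤0.5% DMSO; n = 2; 80 h read; AUC viability, loss-of-signal vs DMSO.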
# [2] = ACEA_AR_antagonist_AUC_viability: ACEA Biosciences xCELLigence Real-Time Cell Analysis on Androgen Receptor Antagonism for Viability (AID 2283776);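 note: 22Rv1 human prostate cancer cells growing on impedance electrode plates; area under impedance growth curve at 80 h after dosing as viability; hits lower the growth signal relative to DMSO meaning cytotoxicity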
# How it was run: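 22Rv1 prostate cells, continuous dosing up to 100 uM final (0.5% DMSO max), duplicate plates. Growth measured by impedance; AUC at 80 h, loss of signal vs DMSO.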
# [3] = ACEA_ER_AUC_viability: ACEA Biosciences xCELLigence Real-Time Cell Analysis on Estrogen Receptor Agonism for Viability (AID 2283782);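 note: hit means loss of impedance signal meaning reduced cell growth or viability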
# How it was run: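 Read-out: real-time electrical impedance (RT-CES) area under curve, loss of signal taken as reduced viability, normalized to DMSO baseline. T-47D cells, charcoal-stripped serum medium, compounds up to 100 uM final, continuous exposure, 80 h.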
compound,measurement,setting,value
CC(O)CN(CCN(CC(C)O)CC(C)O)CC(C)O (centres undefined),outcome,[1],inactive
same,outcome,[2],inactive
CC(C)=CCC/C(C)=C/CO,AC50,[1],33 µM (active)
same,AC50,[2],25.6 µM (active)
O=C1OC(=O)C2C3C=CC(C3)C12 (centres undefined),outcome,[1],inactive
same,outcome,[2],inactive
CC[C@H]1OC(=O)[C@H](C)[C@@H](O[C@H]2C[C@@](C)(OC)[C@@H](O)[C@H](C)O2)[C@H](C)[C@@H](O[C@@H]2O[C@H](C)C[C@H](N(C)C)[C@H]2O)[C@](C)(O)C[C@@H](C)C(=O)[C@H](C)[C@@H](O)[C@]1(C)O,outcome,[1],inactive
CCOCCOCCOCCO,outcome,[1],inactive
same,outcome,[2],inactive
Cc1[nH]cnc1C[C@H]1CCc2c(C)c3ccccc3n2C1=O,AC50,[1],44.5 µM (active)
same,AC50,[2],50.1 µM (active)
CN(C)c1ccc(Cc2ccc(N(C)C)cc2)cc1,AC50,[1],56.8 µM (active)
same,AC50,[2],50 µM (active)
CC/C(=C\C(=N/O)C(N)=O)C(C)[N+](=O)[O-] (centres undefined),outcome,[1],inactive
same,AC50,[2],74.2 µM (active)
CC(C)CCO,outcome,[1],inactive
same,outcome,[2],inactive
CCCCC(CC)COC(=O)CCCCCCCCC(=O)OCC(CC)CCCC (centres undefined),outcome,[1],inactive
COc1ccc2sc(C(=O)Nc3nnn[nH]3)c(OC(C)C)c2c1,AC50,[1],9.32 µM (active)
same,AC50,[2],12.9 µM (active)
same,AC50,[3],9.87 µM (active)
CC[C@H]1CC[C@H](NCc2cc3c(cc2OC)[C@H]2C[C@H]2C(=O)N3C)[C@H](c2ccccc2)N1,AC50,[1],17.5 µM (active)
same,AC50,[2],18.2 µM (active)
same,AC50,[3],18.5 µM (active)
On1ccccc1=S,AC50,[1],9.92 µM (active)
same,AC50,[2],50 µM (active)
same,AC50,[3],88.8 µM (active)
Cn1cnc([N+](=O)[O-])c1Sc1ncnc2nc[nH]c12,AC50,[1],1.15 µM (active)
same,AC50,[2],1.52 µM (active)
same,AC50,[3],1.42 µM (active)
CCC(C)(C)C(=O)O[C@H]1C[C@@H](C)C=C2C=C[C@H](C)[C@H](CC[C@@H]3C[C@@H](O)CC(=O)O3)[C@H]21,AC50,[1],29.9 µM (active)
same,AC50,[2],32.1 µM (active)
same,AC50,[3],30.5 µM (active)
C=CC(=C)CCC=C(C)C,outcome,[1],inactive
same,outcome,[2],inactive
same,outcome,[3],inactive
COc1cccc(-c2ccc(/C=C\CN3CCCCCC3)cc2Cl)c1,AC50,[1],62.7 µM (active)
same,AC50,[2],45.2 µM (active)
same,AC50,[3],56.3 µM (active)
O=c1n(CC2CO2)c(=O)n(CC2CO2)c(=O)n1CC1CO1 (centres undefined),AC50,[1],0.571 µM (active)
same,AC50,[2],1.02 µM (active)
same,AC50,[3],35.7 µM (active)
COC(=O)CC(=O)OC,outcome,[1],inactive
same,outcome,[2],inactive
same,outcome,[3],inactive
CCn1nc(Cc2ccccc2)cc1C1CCN(C[C@H]2C[C@H](N(C)[C@@H](C(=O)O)C(C)C)C[C@@H]2c2cccc(F)c2)CC1,AC50,[1],36 µM (active)
same,AC50,[2],45 µM (active)
same,AC50,[3],7.91 µM (active)
Cc1c(-c2cccnc2)c2ccccc2n1CCCCC(=O)O,AC50,[1],24.1 µM (active)
same,AC50,[2],22.8 µM (active)
same,AC50,[3],17.3 µM (active)
CC[C@H](C)C(=O)O[C@H]1C[C@@H](C)C=C2C=C[C@H](C)[C@H](CC[C@@H]3C[C@@H](O)CC(=O)O3)[C@H]21,outcome,[1],inactive
same,AC50,[2],50 µM (active)
same,AC50,[3],28.2 µM (active)
